M1 antag = human M1 muscarinic receptor antagonists, primary screen, CHO-K1 cells, Fluo-8 calcium fluorescence, 1536-well; Muscarinic acetylcholine receptor M1 (Homo sapiens), P11229; CHO-K1 hM1, ACh EC80 antagonist; inhibition, % at 3 µM; hit rate 1.3% among 360,000;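 active means percent inhibition above its own plate's cutoff, namely the mean of that plate's compound wells plus 3 SD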;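 further: peak over basal fluorescence ratio during 140 s after agonist addition; 0% = ACh EC80 plus DMSO and 100% = DMSO alone without agonist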
Target sequence (P11229 whole entry, looked up): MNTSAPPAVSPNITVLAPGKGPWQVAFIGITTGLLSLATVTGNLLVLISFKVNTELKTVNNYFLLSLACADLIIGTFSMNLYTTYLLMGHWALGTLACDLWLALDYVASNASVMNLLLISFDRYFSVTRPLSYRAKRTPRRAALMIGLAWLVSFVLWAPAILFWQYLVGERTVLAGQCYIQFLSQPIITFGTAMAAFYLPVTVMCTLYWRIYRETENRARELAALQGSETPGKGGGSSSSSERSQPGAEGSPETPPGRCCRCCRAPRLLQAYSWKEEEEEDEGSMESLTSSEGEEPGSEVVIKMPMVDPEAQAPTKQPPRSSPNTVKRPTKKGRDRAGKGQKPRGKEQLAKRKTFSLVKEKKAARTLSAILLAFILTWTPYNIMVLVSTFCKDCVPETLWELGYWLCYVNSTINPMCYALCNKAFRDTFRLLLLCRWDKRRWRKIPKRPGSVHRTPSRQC
M1 ag = human M1 muscarinic receptor agonists, primary screen, Fluo-8 calcium fluorescence, CHO-K1 cells, HTS. AID 588814, 2011. CHO-K1 hM1, agonist mode; 0% DMSO, 100% acetylcholine EC100. hit rate 0.33% among 360,000. Muscarinic acetylcholine receptor M1 (Homo sapiens), P11229. activation, % at 3 µM;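 active means activation above the run's mean compound activation plus 3 SD, cut at about 16% in these data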;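 further: peak over basal fluorescence ratio within a 140 s kinetic read after compound addition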
CHO-K1 Ca antag = counter-screen for M1 antagonists: effect in parental CHO-K1 cells | ATP-induced calcium, Fluo-8 fluorescence | inhibition, % at 3 µM | hit rate 0.6% among 360,000;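 active means inhibition above a per-plate cutoff, the plate's mean sample inhibition plus 3 SD, cut at about 24% in these data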;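 further: 0% = DMSO plus EC80 ATP and 100% = DMSO alone without ATP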
M1 ag parental = counter-screen for M1 agonists: effect in parental CHO-K1 cells. activation, % at 3 µM. hit rate 0.48% among 360,000. Fluo-8 calcium fluorescence; scaled to maximal ATP response, vehicle zero; in the data active means activation above about 15%;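 further: untransfected CHO-K1 host cells lacking M1 receptor as counterscreen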
M1 PAM parental = nonselective calcium activators in parental CHO-K1 cells, primary screen, counter-screen for M1 PAM project, cell-based, Fluo-8 calcium fluorescence, full deck, 1536-well | ATP EC20; 0% at ATP EC20, 100% at ATP max | activation, % at 3 µM | hit rate 0.02% among 360,000 | AID 602247, 2012;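 active means activation above the run cutoff, the mean activation of all test compounds plus 3 SD, cut at about 40% in these data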;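 further: peak over basal fluorescence ratio in a 140 s read after ATP addition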
M1 PAM = human M1 muscarinic receptor positive allosteric modulators, primary screen, CHO-K1 cells, Fluo-8 calcium fluorescence, 1536-well; AID 588819, 2011; Muscarinic acetylcholine receptor M1 (Homo sapiens), P11229; hit rate 0.088% among 360,000; CHO-K1 hM1, ACh EC20; 0% = ACh EC20, 100% = maximal ACh; activation, % at 3 µM; in the data active means activation above about 19%, passing the limit was not always enough
Starred values were filed as active, the others as inactive. Shown are actives, neighbours in structure and some others; about 2.3% of the full set was active somewhere.

SMILES | M1 antag | M1 ag | CHO-K1 Ca antag | M1 ag parental | M1 PAM parental | M1 PAM
COc1ccc(OCCCC(=O)Nc2cc(Cl)ccc2-n2cncn2)cc1 | -12 | 1 | -4 | 3 | 4 | 12
O=C(NC(=S)Nc1ccc2oc(=O)ccc2c1)c1cccc(Cl)c1 | -4 | -2 | 7 | 0 | -2 | 1
CN1CCN(C2Cc3ccc(F)cc3Sc3cc(F)c(Cl)cc32)CC1 (centres undefined) | 29 | -6 | 6 | 1 | -4 | -14
Cc1cc(S(=O)(=O)N2CCN(CC(=O)NCCc3cccs3)CC2)ccc1Br | -5 | 0 | -23 | 5 | 7 | 1
OCC1(CCCc2ccccc2)CCN(Cc2cnc(N3CCOCC3)s2)CC1 | 6 | 19* | -11 | 3 | -4 | -5
Cc1cc(OCc2cc(C(=O)N3CCN(C)C(=O)[C@@H]3C)no2)cc(C)c1Cl | 38* | 5 | 10 | 15 | -10 | -13
COc1ccc(C(CNC(=O)c2nn(-c3ccccc3)c(=O)c3ccccc23)N2CCOCC2)cc1 (centres undefined) | -8 | 4 | 7 | 0 | -24 | 16
COc1cccc(C(=O)C2CCCN(Cc3ccc(OC)c(Cn4cncn4)c3)C2)c1 (centres undefined) | 37* | -8 | 0 | 0 | -14 | -22
Cc1ccn(CCC(=O)N2CCCC(N3CCN(c4ccccc4C)CC3)C2)n1 (centres undefined) | 1 | 49* | -3 | 0 | 5 | -25
CCc1nnc(NC(=O)CCC(=O)N2CCCC2)s1 | -3 | -3 | -2 | 0 | 16 | 2
Cc1ccc(NS(=O)(=O)c2ccc(-n3cccn3)cc2)cc1C | 28* | -1 | -11 | 8 | 6 | -17
CCCCNC(=O)N1CCN(C/C=C/c2ccccc2)CC1 | 7 | -11 | 13 | 0 | -7 | -7
CC(=O)c1cn(CCOc2cc(C)ccc2C)c2ccccc12 | 26* | 2 | 14 | 5 | 5 | -10
Cc1nn(CC(=O)Nc2ccc3c(c2)nc(CCN2CCCCC2)n3C)c(=O)c2ccccc12 | 40* | -7 | -5 | 0 | 15 | -21
CCCCn1c(N)c(N(CCOC)C(=O)c2ccc(N3CCCC3)c([N+](=O)[O-])c2)c(=O)[nH]c1=O | 4 | -4 | -7 | 0 | -4 | 0
CCN=C1SC(C(=O)NCCc2ccccc2)CC(=O)N1CC (centres undefined) | 26* | -1 | 3 | 4 | 17 | -14
Cc1ccc(NC(=O)N2CCC(C(=O)c3ccc(F)cc3)CC2)cc1 | -2 | -3 | -13 | 3 | -1 | 5
Oc1ccccc1N1CCN(C(=S)NCCc2ccccc2)CC1 | 13 | -2 | 28* | 3 | -16 | -13
CCN1CCN(c2nc(-c3ccc(F)cc3)cc(=O)[nH]2)CC1 | -8 | -2 | -6 | 0 | 14 | 10
CN(C)CCCN(C(=O)c1ccco1)c1nc2ccc(F)cc2s1 | 18 | 17* | 11 | 0 | 14 | -5
CCOC(=O)c1[nH]ncc1CN1CCCC(C(=O)c2cccc(OC(C)C)c2)C1 (centres undefined) | 2 | -10 | 10 | 0 | -9 | -3
N#Cc1ccc(-c2nc3ccc(Br)cn3c2Cc2ccccc2)cc1 | -5 | -8 | 1 | 0 | 6 | -1
O=C(Nc1ccc(O)cc1)c1ccccc1OCc1ccccc1 | -11 | 2 | -3 | 16* | 12 | 4
